Screening results as filed in PubChem BioAssay.
TDP1 cell CPT – DT40-hTDP1 cell growth loss with CPT; chicken DT40 Tdp1-/-;hTDP1 cells + 20 nM CPT, ATP luminescence, 48 h; Potency, µM (top dose mostly 46.2 µM), usual class: inhibitors; 420,000 compounds, 12% hits; note: nearly all actives have a fitted effect of over 55% in size
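Chicken DT40 Tdp1-/- cells complemented with human TDP1, 400 cells/well, exposed to compounds plus 20 nM camptothecin for at least 48 h at 37 C; viability read as ATP content by CellTiter-Glo luminescence.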
S-ASM inh – human S-ASM enzyme inhibition. P17405. placental ASM, HMU-PC fluorogenic substrate, 60 min. Potency, µM (highest dose often 57.5 µM), most hits filed as inhibitors. 340,000 compounds, 0.006% hits. AID 504937
Target sequence (P17405 47-631 limits assumed): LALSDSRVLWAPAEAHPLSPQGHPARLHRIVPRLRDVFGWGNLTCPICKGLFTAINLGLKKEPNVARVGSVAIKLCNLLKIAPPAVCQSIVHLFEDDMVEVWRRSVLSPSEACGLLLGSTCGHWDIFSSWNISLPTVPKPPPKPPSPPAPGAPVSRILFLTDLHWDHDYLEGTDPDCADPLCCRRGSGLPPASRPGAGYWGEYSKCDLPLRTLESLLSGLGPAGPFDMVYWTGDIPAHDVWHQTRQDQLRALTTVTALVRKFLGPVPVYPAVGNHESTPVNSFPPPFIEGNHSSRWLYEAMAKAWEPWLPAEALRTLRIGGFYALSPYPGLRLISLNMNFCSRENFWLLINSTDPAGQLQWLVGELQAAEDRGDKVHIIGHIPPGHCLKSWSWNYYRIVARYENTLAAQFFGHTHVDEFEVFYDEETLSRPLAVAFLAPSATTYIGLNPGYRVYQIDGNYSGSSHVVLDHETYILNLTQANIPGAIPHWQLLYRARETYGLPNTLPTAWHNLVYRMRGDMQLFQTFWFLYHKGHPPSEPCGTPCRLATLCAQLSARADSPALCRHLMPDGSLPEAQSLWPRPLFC
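Fluorescence read-out (Ex 386 nm, Em 447 nm) after stopping the reaction at pH 10. Enzyme: ASM from human placenta; substrate HMU-PC0, 9 uM final; 60 min, 37 °C. Compound preincubation 10 min, ambient temperature.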
DT40 TDP1 no CPT – qHTS for Inhibitors of human tyrosyl-DNA phosphodiesterase 1 (TDP1): qHTS in cells in absence of CPT | DT40 Tdp1-/- hTDP1 cells, no CPT, ATP luminescence, 48 h | Potency, µM (series often up to 46.2 µM), actives largely listed as inhibitors | AID 686978, 2013 | 420,000 compounds, 15% hits; note: nearly all actives have a fitted effect of over 55% in size
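Chicken DT40 Tdp1-/- cells stably complemented with human TDP1 were seeded at 400 cells/well with DMSO in place of 20 nM camptothecin. After compound pinning, cells grew at least 48 hr at 37 °C; viability read by CellTiter-Glo luminescence.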
HepG2 viability – kills HepG2 cells in TGF-b inhibitor counter-screen; AID 588856; Potency, µM (top dose mostly 46.1 µM), actives largely listed as cytotoxic; HepG2 CAGA-GFP viability, ATP luminescence, 18 h; 410,000 compounds, 0.76% hits
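HepG2 CAGA-GFP cells (1000/well, DMEM with 1% FBS) received compound, then TGF-beta at 500 pg/mL final, and were incubated 18 hours at 37 degrees C. Viability was read by CellTiter-Glo luminescence. Media-only wells were set as complete cell-killing and DMSO as no toxicity.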
TGFb SMAD3 inh – TGF-b pathway inhibition; HepG2 CAGA-GFP TGF-b/SMAD3 reporter, GFP fluorescence, 18 h; TGF-beta stimulated, 500 pg/mL final; Potency, µM (top dose mostly 46.1 µM), hits mostly inhibitors; 410,000 compounds, 1.2% hits; note: nearly all actives have a fitted effect of over 65% in size
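HEPG2 CAGA-GFP, 1000 cells/well; 2 h settle, 37 C; cpd via pin tool; TGF-b 500 pg/mL final; 18 h, 37 C; GFP imaging ex488/em500-530; %Activity normalised to -TGF-b and +DMSO controls; CRC fit, curve class.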
IL-1B inflam inh – inhibitors of inflammasome signaling (IL-1 beta secretion); activity change, % at 57.5 µM; 360,000 compounds, 4.7% hits; THP-1 LPS/ATP IL-1B secretion, AlphaLISA, 16 h; hits give low values; in the data active = activity change below about -50%; inconclusive = mostly about -30% to -49%
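Secreted IL-1B measured by AlphaLISA bead assay after 16 h compound exposure of THP-1 cells; compounds (final up to 57.5 uM) added 1 h before LPS (250 ng/mL) and ATP (1.25 mM) stimulation; lower signal means less secretion.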
Large screens that a line does not name were inactive. Hits are enriched below; roughly 19% of the tested compounds scored in any of these assays. Unless noted, calls come from the whole dose curve; as a rule, active = well fitted curve in the direction sought with a large enough effect; inconclusive = small, poorly fitted or top-dose-only effect, or another doubt; inactive = no such curve, though single readings can be large; an effect the other way counts as inactive or inconclusive.

COc1ccc2c(c1)c(C(=O)N/N=C/c1ccc(Cl)cc1)c(C)n2C	TDP1 cell CPT inconclusive, DT40 TDP1 no CPT inconclusive, IL-1B inflam inh inconclusive
Cc1nc(NS(=O)(=O)c2ccc(Cl)s2)c2c3c(sc2n1)CCCC3	TDP1 cell CPT inconclusive, DT40 TDP1 no CPT inconclusive, TGFb SMAD3 inh inconclusive
CCOC(=O)c1c(C)oc2nc(C)nc(NCC3CCN(Cc4ccccc4C)CC3)c12	none (no result: S-ASM inh, IL-1B inflam inh)
CC(Sc1ncnc2ccccc12)C(=O)Nc1ccc2c(c1)OCCO2 (configuration not stated)	TDP1 cell CPT 15µM, DT40 TDP1 no CPT 13µM, TGFb SMAD3 inh inconclusive
CC1CCN(C(=O)CSc2nc(=O)n3ccccc3n2)CC1	none
COc1ccc(-c2nnc(CSc3nc4ccccc4c(=O)n3C)o2)cc1OC	TDP1 cell CPT 15µM, DT40 TDP1 no CPT 21µM
Cn1c(=O)c2c(SCCN3CCOCC3)nc(C3CCCC3)nc2n(C)c1=O	TDP1 cell CPT 16.4µM, DT40 TDP1 no CPT 20.6µM
COC(=O)c1ccc2nc(-c3cccc(Cl)c3)c(Cc3ccccc3OC)n2c1	TDP1 cell CPT 16.4µM, DT40 TDP1 no CPT 23.1µM, TGFb SMAD3 inh inconclusive (no result: S-ASM inh)
CCCOc1ccc(C2=CC(=O)C[C@H](c3ccc(OC)cc3)C2)cc1	TDP1 cell CPT inconclusive, DT40 TDP1 no CPT inconclusive, TGFb SMAD3 inh inconclusive
CCC(C(=O)N1CCN(c2cc(Cl)ccc2C)CC1)n1nc(C)n2c(cc3occc32)c1=O (configuration not stated)	TDP1 cell CPT inconclusive, DT40 TDP1 no CPT 14.6µM, TGFb SMAD3 inh inconclusive (no result: S-ASM inh, IL-1B inflam inh)
CCCC(=O)NC(c1ccccc1Cl)c1ccc2cccnc2c1O (configuration not stated)	TDP1 cell CPT 3.3µM, DT40 TDP1 no CPT 5.2µM, TGFb SMAD3 inh inconclusive
CC(=O)CCN1C(=O)NC2(CCCc3ccccc32)C1=O (configuration not stated)	none
COc1ccc(Cl)cc1NC(=O)CCN1C(=O)c2ccccc2Sc2ncccc21	TDP1 cell CPT inconclusive, DT40 TDP1 no CPT inconclusive (no result: S-ASM inh, IL-1B inflam inh)
Cc1ccc(-n2nnnc2SCC(=O)NCC2(N3CCCCC3)CCCCC2)c(C)c1	IL-1B inflam inh -57
Cc1ccc(S(=O)(=O)Nc2cc3c(C(=O)Nc4ccccc4)c(C)oc3c3ccccc23)cc1	TDP1 cell CPT inconclusive, S-ASM inh inconclusive, DT40 TDP1 no CPT inconclusive
CCn1cc(C(=O)NCCc2ccc(C)cc2)c(=O)c2cc(S(=O)(=O)N3CCc4ccccc4C3)ccc21	TDP1 cell CPT inconclusive, DT40 TDP1 no CPT inconclusive, TGFb SMAD3 inh inconclusive (no result: S-ASM inh, IL-1B inflam inh)
COc1ccc(Br)cc1CNC(=O)Cc1cccs1	none
COc1ccc2cnnc(SCC(=O)Nc3ccccc3)c2c1OC	DT40 TDP1 no CPT inconclusive, IL-1B inflam inh -58.1
COc1ccc(Cl)cc1NC(=O)CC(=O)Nc1cc(Cl)ccc1OC	none
CN(CCO)C(=O)c1cn(C2CCCN(Cc3ccc(C(F)(F)F)cc3)C2)nn1 (configuration not stated)	DT40 TDP1 no CPT inconclusive (no result: S-ASM inh, HepG2 viability, TGFb SMAD3 inh, IL-1B inflam inh)
CC(C)(C)OC(=O)N(Cc1ccccc1)Cc1ccc(OCc2cccc(NC(=O)C3CC3)c2)cc1	TDP1 cell CPT inconclusive, DT40 TDP1 no CPT inconclusive
CN1C2C=C3C(C#N)=C(N)C(C#N)(C#N)[C@@H](c4cccc(F)c4)[C@@H]3C1CC2 (some centres not stated)	TDP1 cell CPT inconclusive, DT40 TDP1 no CPT inconclusive
CCc1nc2ccc(C(=O)NCCc3ccccc3OC)cc2nc1CC	TDP1 cell CPT inconclusive, DT40 TDP1 no CPT inconclusive, TGFb SMAD3 inh inconclusive, IL-1B inflam inh inconclusive
Cn1nnnc1SCC(=O)N(C1CCCCC1)C1CCCCC1	TDP1 cell CPT 16µM, DT40 TDP1 no CPT 18µM
CC(C)C[C@@H](CN1CCC[C@@H]1CN1C(=S)NC[C@@H]1Cc1ccc(O)cc1)N1C[C@H](Cc2ccc(O)cc2)N(CCc2ccccc2)C1=S	TDP1 cell CPT inconclusive, DT40 TDP1 no CPT 21µM, TGFb SMAD3 inh 13µM, IL-1B inflam inh -59 (no result: S-ASM inh)
CCC(C)C(=O)Nc1ccc(OC)cc1OC (configuration not stated)	none
CCOC(=O)C1CCN(C(=O)c2ccc(OCC(=O)Nc3ccc(OCC)cc3)c(OC)c2)CC1	TDP1 cell CPT 20.6µM, DT40 TDP1 no CPT 16.4µM
COc1ccc2ccc(C(C)(C(C)=O)C(=O)OC(C)C)cc2c1 (configuration not stated)	TDP1 cell CPT inconclusive, DT40 TDP1 no CPT inconclusive
CC1(C(=O)NS(=O)(=O)c2ccc(C#N)cc2)CCN1C(=O)CCC1CCCC1 (configuration not stated)	none (no result: S-ASM inh)
O=C1C(=O)c2ccc(-c3ccccc3)cc2-c2ccccc21	TDP1 cell CPT 0.92µM, DT40 TDP1 no CPT 2.6µM, HepG2 viability 2.5µM, TGFb SMAD3 inh inconclusive, IL-1B inflam inh -57
COc1cccc(NC(=O)Nc2ccc(C(C)(C)C)cc2)c1	TDP1 cell CPT inconclusive, DT40 TDP1 no CPT 23µM, TGFb SMAD3 inh inconclusive, IL-1B inflam inh -66
CCOc1ccc(-c2nc(-c3ccncc3)no2)cc1OCC	none
COc1ccc(NC2=CC(c3ccccc3)N(c3ccc(OC)cc3)C2=O)cc1 (configuration not stated)	TDP1 cell CPT inconclusive, DT40 TDP1 no CPT 8.2µM
COC(=O)c1ccc(NC(=O)c2nc(S(=O)(=O)Cc3cccc(C)c3)ncc2Cl)cc1	TDP1 cell CPT 0.581µM, DT40 TDP1 no CPT 0.517µM, HepG2 viability 22.4µM, TGFb SMAD3 inh inconclusive, IL-1B inflam inh -102.8
CCc1ccc2c(c1)/C(=C/C(=O)c1cccs1)C(=O)N2	TDP1 cell CPT 3.3µM, DT40 TDP1 no CPT 5.2µM, HepG2 viability 11µM, TGFb SMAD3 inh inconclusive, IL-1B inflam inh -106
c1ccc(-c2cn(-c3ccccc3)c3ncnc(N4CCN(c5ccccc5)CC4)c23)cc1	TDP1 cell CPT inconclusive, DT40 TDP1 no CPT inconclusive (no result: S-ASM inh, IL-1B inflam inh)
CN(C)c1cccc(CNC(=O)c2csc(COCCO)n2)c1	none (no result: S-ASM inh)
CCN(CC)CCN(Cc1cc2cc(C)cc(C)c2[nH]c1=O)C(=S)NCc1ccco1	TDP1 cell CPT 25.9µM, DT40 TDP1 no CPT 23.1µM
CCOCCc1nnc(NC(=O)C(=O)c2cc(C)n(-c3cccc(Cl)c3)c2C)s1	DT40 TDP1 no CPT inconclusive (no result: S-ASM inh, IL-1B inflam inh)
COc1cc([N+](=O)[O-])cc(/C=N/N(CCC#N)C(C)=O)c1O	DT40 TDP1 no CPT inconclusive
